FMDV antiviral = antivirals against foot and mouth disease virus; Potency, µM (doses to about 57.9 µM), inactives show at the highest dose activity change, negative = inhibition, most hits filed as inhibitors; AID 1159524; 410,000 compounds, 1.2% hits; FMDV antiviral cell-based qHTS; calls by dose curve; tested in HEK293T cells; further: read-out not given here; nearly all actives have a fitted effect of over 45% in size
VACV Venus inh = inhibitors of vaccinia virus (Venus reporter); Vaccinia virus Venus reporter expression, fluorescence; 330,000 compounds, 0.46% hits; Potency, µM (series often up to 36.5 µM), inactives show top-dose activity change, negative = inhibition, hits mostly inhibitors; calls by dose curve; tested in A549 cells; further: nearly all actives have a fitted effect of over 30% in size
LASV entry inh = inhibitors of Lassa virus binding or cell entry; Lassa virus pseudotype entry inhibition, cell reporter; Potency, µM (titrated, usually from 37.9 µM), for inactives: at the highest dose activity change, negative = inhibition, usual class: inhibitors; 300,000 compounds, 1.2% hits; calls by dose curve; tested in HEK293 cells; further: nearly all actives have a fitted effect of over 50% in size
MARV entry inh = Marburg virus entry inhibition; Marburg virus pseudotyped entry inhibition, cell reporter; Potency, µM (series often up to 37.8 µM), without a hit: top-dose activity change, negative = inhibition, actives largely listed as inhibitors; 300,000 compounds, 1.8% hits; AID 540276; calls by dose curve; tested in HEK293 cells
HCV inh = blocks hepatitis C virus; Potency, µM (titrated, usually from 41.8 µM), for inactives: at the top dose activity change, negative = inhibition, usual class: inhibitors; Huh7.5.1 HCVcc-Cre infection, luciferase reporter, 44 h; 340,000 compounds, 3.4% hits; active means well fitted inhibition curve with a large enough effect; inconclusive means small, poorly fitted or top-dose-only effect, or another doubt; inactive means no such curve, though single readings can be large or run the other way
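Infectious HCV cell culture screen: compound-treated cells (1,000/well, pre-plated 4 h) are infected with HCVcc-Cre at roughly 0.5 moi and grown 44 h. Infection is quantified by luciferase signal after 15 min substrate incubation at room temperature.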
Vaccinia mCherry = inhibitors of vaccinia virus infection (mCherry reporter signal). Vaccinia virus mCherry reporter infection, fluorescence. Potency, µM (doses to about 36.5 µM), for the others: top-dose activity change, negative = inhibition, most hits filed as inhibitors. 310,000 compounds, 0.63% hits; calls by dose curve; tested in A549 cells; further: nearly all actives have a fitted effect of over 35% in size
* marks the source's active call; other numbers are inactive results; i = inactive; ? = inconclusive; nt = no result shown; ! = not active in a repeat; [ ] = dose if it differs, or a comment. This is a sample that favours compounds with a hit; in the whole collection about 5.3% have one here. On the % scale 0 is the no-effect control and ±100 the full control effect; potency means the concentration at half of the fitted maximal effect.

SMILES	FMDV antiviral	VACV Venus inh	LASV entry inh	MARV entry inh	HCV inh	Vaccinia mCherry
COc1cc(OC)c(-c2c3cc(O)c(=O)cc-3oc3cc(O)c(O)cc23)cc1OC	?	i	-27%	4.6µM*!	26%	i
C/C(=N\Nc1nc(Cl)c(Cl)cc1Cl)c1ccc(S(=O)(=O)NCc2ccco2)cc1	-34%	-30%	?	?	6.3µM*	?
CC1=NOC(=O)/C1=C/c1ccc(O)cc1	-10%	-6%	2%	4%[46.1 µM]	10%	-18%
O=C1C=CC2(OCCCO2)C(Br)=C1CO	nt	nt	nt	-40%[14.2 µM]	nt	nt
O=C(COc1ccc2ccccc2c1)N1c2ccccc2Sc2ccccc21	-22%	nt	?	?	-5%	nt
O=C(Nc1ccc2oc(-c3cccc(F)c3)nc2c1)c1ccc2ccccc2c1	-8%	-3%	10%[46.1 µM]	nt	nt	-16%
COc1ccc(S(=O)(=O)/N=C2\C=C(Nc3ccc(O)cc3)C(=O)c3ccccc32)cc1	7.9µM*	3.5µM*	?	?	5.6µM*	5µM*
CNc1cc(OC)c(C(=O)N[C@H]2CCN(Cc3ccccc3)[C@H]2C)cc1Cl	-17%	nt	nt	nt	nt	nt
Cc1oc(-c2ccc(Cl)cc2)nc1CN1CCCC(C(=O)NCc2ccco2)C1 (centres undefined)	?	nt	-1%	?	13µM*	nt
CCN(CC)S(=O)(=O)c1cccc(NC(=O)c2ccc(-n3nc(C)cc3C)cc2)c1	20µM*	?	?	16µM*	2.5µM*	?
Cc1cc(-c2ccccc2)nc(SCC(=O)N2CCCC2)n1	-14%	4%	-11%[46.1 µM]	?	25µM*	-2%
COc1ccccc1N1CCN(c2ncnc3c2nc2n3CCCC2)CC1	?	-15%	-22%[46.1 µM]	-22%[46.1 µM]	nt	-15%
CC(C)CNC(=O)c1coc(=O)c(Br)c1	?	nt	16µM*	?	?	nt
N=C1/C(=C/c2coc3ccccc3c2=O)C(=O)N=C2SC(c3ccco3)=NN12	?	11%	?	5%[46.1 µM]	-11%	0%
O=C1N=c2ccccc2=NC1C(=O)c1ccccc1 (centres undefined)	nt	nt	nt	6%	nt	nt
CN(CC(=O)Nc1ccccc1Cl)C(=O)COC(=O)CSc1ccc(Cl)cc1	-9%	nt	nt	nt	-2%	nt
COc1ccccc1NS(=O)(=O)c1ccc(C)c(NC(=O)c2ccc(S(=O)(=O)N3CCCCCC3)cc2)c1	-25%	-26%	-13%	?	7.9µM*	-30%
CCN(CC)S(=O)(=O)c1ccc2oc(Nc3ccc4c(c3)OCCO4)nc2c1	-3%	-24%	-21%	?	10µM*	-13%
O=C(Cc1cccc2ccccc12)NCC(=O)N1CCN(Cc2cccc(C(F)(F)F)c2)CC1	?	nt	nt	nt	5.6µM*	nt
CCOc1cc(/C=N/NC(=O)CNc2cccc(C)c2)ccc1OC(=O)c1ccccc1	-19%	-8%	16µM*	7%	-9%	nt
COc1ccc([C@H]2CC(=O)C=C(c3cc(Cl)ccc3OC)C2)cc1	2%	?	nt	nt	?	-20%
COc1ccc2c3c(n(C(=O)OC(C)(C)C)c2c1)C1CC=C(COC(C)=O)CN1CC3 (centres undefined)	-12%	-12%	nt	nt	nt	-21%
COc1ccc(C2NC(C(=O)O)Cc3c2[nH]c2ccccc32)cc1CN1CCN(c2ccc(F)cc2)CC1 (centres undefined)	-22%	nt	nt	-2%	-17%	nt
COc1cc(NC(=O)Nc2ccccc2OC)c(OC)cc1NC(=O)CN1CCCCC1	-6%	-26%	-10%	?	2.2µM*	nt
Nc1ccc2nc(-c3cc(Cl)c(N)c(Cl)c3)[nH]c2c1	35%	nt	7%	?	11µM*	nt
COc1cc(Cl)c(C)cc1NC(=O)Cn1cc(S(=O)(=O)N2CCC(C)CC2)c2ccccc2c1=O	13%	-8%	0%[46.1 µM]	-15%[46.1 µM]	nt	-18%
Cc1cc(C)nc(/N=C(\N)Nc2ccccc2-c2ccccc2)n1	18µM*	-30%	-20%	?	?	?
CC(=O)Nc1ccc(NC(=O)C(NC(=O)C2CCC(C)CC2)C(C)C)cc1 (centres undefined)	-1%	-5%	11%[46.1 µM]	?	nt	-6%
